# PubChem BioAssay AID624331 (National Center for Advancing Translational Sciences (NCATS), 2012)
# Inconclusive results are not listed. Active and inactive are the calls of the source. Calls follow the shape of the dose curve; as a rule, active = well fitted activation curve with a large enough effect; inconclusive = small, poorly fitted or top-dose-only effect; inactive = no such curve, though single readings can be large or run the other way.
# Experiment: qHTS assay for re-activators of p53 using a Luc reporter: Hit Validation with no p53 Expressed; as to activity change, positive = activation: 0% is about no effect
# Details: p53-null cells, luciferase reporter counter-screen; series mostly up to 46.1 µM; activity change, positive = activation: at the top concentration
# Outline: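 Counter-screen of primary hits in a cell line not transfected with p53, in Opti-MEM with 10% FBS; compounds at several concentrations (10 mM stock, 1:5; top 46.1 µM in well), 24 h at 37 deg C, 5% CO2. Luminescence read after 10 min with Amplite reagent.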
# Potency is read from the fitted curve at half-maximal effect.
Structure (SMILES),"activity change, positive = activation",Potency
C/C(=N/NC(=O)c1ccc2c(c1)OCO2)c1ccc(NC(=O)C(F)(F)F)cc1,-14.6% (inactive),
O=C(CN1C(=O)COc2ccccc21)Nc1ccc(F)cc1,36.7% (inactive),
COCCCN(C(C)=O)c1nc(-c2ccc(OC)cc2)cs1,12.8% (inactive),
Cc1ccc(NC2=C(Cl)C(=O)c3ccccc3C2=O)cc1,-87.6% (inactive),
Cc1cc(C(=O)Nc2ccc(Br)cn2)sc1C,-16.7% (inactive),
CN(C)C(=O)c1ccc2c(c1[N+](=O)[O-])C(=O)c1ccccc1C2=O,80.8% (inactive),
O=C(NC(=S)NC1CCCCC1)c1ccccc1[N+](=O)[O-],-8.53% (inactive),
NC(=O)c1cc2ccc(O)cc2oc1=Nc1ccccc1,0.331% (inactive),
C=C[C@@H]1c2cc(C)ccc2N(S(=O)(=O)c2ccc(C)cc2)[C@H](c2ccccc2C(F)(F)F)C1(C#N)C#N,13.3% (inactive),
Cc1ccc(NC(=O)NC(=O)CN2CCC(C(N)=O)CC2)c(C)c1,80.7% (inactive),
CCOCC(=O)Nc1nc2ccc(OCC)cc2s1,16.9% (inactive),
CC(C)c1ccc(NC(=O)c2snc3ccc(Cl)cc23)cc1,,1.03 µM (active)
CC(=O)Nc1ccc(Nc2cc(C)nc3c(-c4ccccc4)cnn23)cc1,44.9% (inactive),
Cc1nn(-c2ccccc2)c(N2CCCC2)c1/C=N/NC(=O)c1cc(-c2ccccc2)nc2ccccc12,-13.5% (inactive),
Nc1nc(-c2ccc([N+](=O)[O-])cc2)cs1,59.8% (inactive),
CCCCC(=O)NC(c1ccc(Cl)cc1Cl)c1ccc2cccnc2c1O (centres undefined),73.7% (inactive),
CCCCOC(=O)Nc1ccc(N2CCCCC2)cc1,27.2% (inactive),
Cc1csc(NC(=O)/C=C/c2ccc(C)o2)n1,13.6% (inactive),
COc1ccc(-n2cnc3c(cnn3CCC#N)c2=N)cc1,-37.8% (inactive),
